Common to all, as to assay: DAPPL (digital affinity profiling via proximity ligation, sequencing); 10 mM Tris-HCl pH 7.5, 50 mM NaCl, 1 mM DTT, 4% glycerol, room temperature, 30 min; GST-TFs on glutathione beads, 16-mer random dsDNA library, 0.1% formaldehyde crosslink after washing; high values mean tight binding
Holding throughout (conditions): protein: recombinant; tags: N-terminal GST; dsDNA, one strand shown

For one experiment, the target named is T1, ERF (Homo sapiens, UniProt P50548 1-548).
T1 sequence: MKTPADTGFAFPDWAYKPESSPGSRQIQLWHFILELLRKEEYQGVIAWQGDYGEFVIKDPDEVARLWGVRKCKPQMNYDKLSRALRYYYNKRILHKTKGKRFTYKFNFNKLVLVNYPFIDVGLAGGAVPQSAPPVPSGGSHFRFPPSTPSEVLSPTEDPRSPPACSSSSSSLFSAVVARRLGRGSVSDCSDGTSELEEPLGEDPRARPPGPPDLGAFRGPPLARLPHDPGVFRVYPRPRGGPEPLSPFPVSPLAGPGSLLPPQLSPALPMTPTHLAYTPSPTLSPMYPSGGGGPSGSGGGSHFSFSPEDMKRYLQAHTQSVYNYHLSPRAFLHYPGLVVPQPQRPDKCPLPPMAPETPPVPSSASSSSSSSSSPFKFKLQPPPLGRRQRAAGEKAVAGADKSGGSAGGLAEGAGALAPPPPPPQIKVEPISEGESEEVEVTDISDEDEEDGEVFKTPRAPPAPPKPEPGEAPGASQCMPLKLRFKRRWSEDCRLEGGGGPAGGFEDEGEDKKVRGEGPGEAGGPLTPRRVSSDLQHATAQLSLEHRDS
In short, it runs like this: (§1)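 Binding signal is given per hexamer as its read frequency for a factor divided by its frequency in the tag-only sample. GST-fused human transcription factors were expressed in yeast, captured on glutathione beads, barcoded with DNA and pooled with that sample, then incubated with 200 nmole of a 16-mer random double-stranded DNA library in Tris/NaCl/DTT/glycerol buffer for 30 min at room temperature. The pools were then washed, crosslinked, proximity-ligated, amplified by PCR and sequenced on an Illumina NextSeq500.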

The next experiment concerns the target T2, ETV3L (Homo sapiens, UniProt Q6ZN32 1-361).
T2 sequence: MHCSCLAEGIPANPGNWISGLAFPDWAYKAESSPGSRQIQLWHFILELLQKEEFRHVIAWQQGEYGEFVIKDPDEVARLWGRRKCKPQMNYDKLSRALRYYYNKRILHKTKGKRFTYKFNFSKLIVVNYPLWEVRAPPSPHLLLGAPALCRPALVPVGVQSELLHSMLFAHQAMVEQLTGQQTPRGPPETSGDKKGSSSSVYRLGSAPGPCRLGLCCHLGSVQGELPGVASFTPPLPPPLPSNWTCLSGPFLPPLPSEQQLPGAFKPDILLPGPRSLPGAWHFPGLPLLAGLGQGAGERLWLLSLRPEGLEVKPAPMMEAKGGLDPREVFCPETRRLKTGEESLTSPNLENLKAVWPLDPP
In short, it runs like this:
as §1

A further experiment deals with T3, ETS2 (Homo sapiens, UniProt P15036 1-469).
T3 sequence: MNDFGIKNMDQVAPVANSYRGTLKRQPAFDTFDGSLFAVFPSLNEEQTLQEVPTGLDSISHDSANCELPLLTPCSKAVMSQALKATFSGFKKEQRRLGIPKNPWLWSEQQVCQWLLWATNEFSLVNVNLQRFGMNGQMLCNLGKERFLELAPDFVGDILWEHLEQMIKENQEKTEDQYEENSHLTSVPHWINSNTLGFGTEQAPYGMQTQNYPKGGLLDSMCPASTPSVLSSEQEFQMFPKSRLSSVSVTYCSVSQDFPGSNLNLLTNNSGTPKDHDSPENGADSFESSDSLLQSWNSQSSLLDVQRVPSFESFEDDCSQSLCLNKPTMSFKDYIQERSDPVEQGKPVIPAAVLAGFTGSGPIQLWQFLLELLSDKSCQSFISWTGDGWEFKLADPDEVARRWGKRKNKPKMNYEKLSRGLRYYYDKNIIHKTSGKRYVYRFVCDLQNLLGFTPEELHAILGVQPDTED
The method in brief:
as §1

For a further experiment, the target named is T4, SPDEF (Homo sapiens, UniProt O95238 1-335).
T4 sequence: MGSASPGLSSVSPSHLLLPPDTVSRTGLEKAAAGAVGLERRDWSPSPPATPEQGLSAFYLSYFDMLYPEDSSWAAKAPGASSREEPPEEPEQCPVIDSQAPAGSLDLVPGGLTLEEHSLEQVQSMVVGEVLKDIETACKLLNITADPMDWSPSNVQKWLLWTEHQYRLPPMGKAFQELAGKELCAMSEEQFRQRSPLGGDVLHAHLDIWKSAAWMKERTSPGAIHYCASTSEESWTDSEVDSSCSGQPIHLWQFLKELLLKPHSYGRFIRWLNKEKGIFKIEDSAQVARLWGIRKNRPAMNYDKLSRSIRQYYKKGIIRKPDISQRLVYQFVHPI
The method in brief: as §1

For the next experiment, the target named is T5, ETV7 (Homo sapiens, UniProt Q9Y603 1-341).
T5 sequence: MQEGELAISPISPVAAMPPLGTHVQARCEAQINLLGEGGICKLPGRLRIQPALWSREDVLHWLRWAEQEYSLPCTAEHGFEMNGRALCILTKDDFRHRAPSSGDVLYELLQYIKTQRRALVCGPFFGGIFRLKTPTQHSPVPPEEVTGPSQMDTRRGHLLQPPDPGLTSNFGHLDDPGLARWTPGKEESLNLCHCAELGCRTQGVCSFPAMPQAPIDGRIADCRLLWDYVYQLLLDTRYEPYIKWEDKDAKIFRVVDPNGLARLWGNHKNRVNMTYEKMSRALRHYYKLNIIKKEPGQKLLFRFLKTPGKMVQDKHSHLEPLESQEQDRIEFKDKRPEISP
In short, it runs like this: as §1

The next experiment addresses T6, ELF5 (Homo sapiens, UniProt Q9UKW6-2 1-255).
T6 sequence: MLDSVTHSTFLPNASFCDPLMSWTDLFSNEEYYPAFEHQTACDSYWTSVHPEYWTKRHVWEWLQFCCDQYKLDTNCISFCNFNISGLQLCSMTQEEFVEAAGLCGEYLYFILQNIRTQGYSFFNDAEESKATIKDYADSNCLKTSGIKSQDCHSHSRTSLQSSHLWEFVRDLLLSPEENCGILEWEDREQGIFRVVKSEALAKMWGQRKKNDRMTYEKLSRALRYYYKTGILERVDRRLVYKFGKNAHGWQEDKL
The method in brief: as §1

A further experiment addresses T7, ETV3 (Homo sapiens, UniProt P41162-2 1-143).
T7 sequence: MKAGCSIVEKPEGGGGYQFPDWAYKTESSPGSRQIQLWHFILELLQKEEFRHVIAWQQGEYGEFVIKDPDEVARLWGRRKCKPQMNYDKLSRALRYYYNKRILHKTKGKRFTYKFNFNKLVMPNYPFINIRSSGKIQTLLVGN
The method in brief: as §1

The next experiment concerns the target ETV6 (Homo sapiens, UniProt P41212 1-452). The method in brief:
as §1

Chain of ETV6 (P41212 whole entry): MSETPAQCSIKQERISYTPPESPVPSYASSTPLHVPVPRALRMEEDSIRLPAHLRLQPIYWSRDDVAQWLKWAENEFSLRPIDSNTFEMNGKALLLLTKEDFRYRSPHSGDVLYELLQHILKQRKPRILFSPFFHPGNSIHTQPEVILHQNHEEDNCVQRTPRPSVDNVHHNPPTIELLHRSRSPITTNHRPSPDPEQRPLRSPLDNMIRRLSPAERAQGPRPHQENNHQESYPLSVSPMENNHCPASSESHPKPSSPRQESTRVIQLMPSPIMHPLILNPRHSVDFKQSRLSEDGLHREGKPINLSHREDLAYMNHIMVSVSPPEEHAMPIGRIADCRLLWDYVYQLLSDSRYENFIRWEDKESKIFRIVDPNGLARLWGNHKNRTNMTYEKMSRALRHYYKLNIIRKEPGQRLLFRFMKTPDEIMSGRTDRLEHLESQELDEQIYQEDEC

Turning to AATTTC, the binding signal in the experiment with ERF was 1.7 fold enrichment (6-mer frequency, TF over GST control); with ETV3L, 1.73 fold enrichment (6-mer frequency, TF over GST control); with ETS2 it was 1.83 fold enrichment (6-mer frequency, TF over GST control); with SPDEF, 1.59 fold enrichment (6-mer frequency, TF over GST control); in the experiment with ETV7, 1.74 fold enrichment (6-mer frequency, TF over GST control); in the experiment with ELF5, 2.31 fold enrichment (6-mer frequency, TF over GST control). Besides, the binding signal with ETV3 was 1.78 fold enrichment (6-mer frequency, TF over GST control); with ETV6 it was 1.94 fold enrichment (6-mer frequency, TF over GST control).

Take CAAAAC: the binding signal is 1.28 fold enrichment (6-mer frequency, TF over GST control) with ERF; 1.27 fold enrichment (6-mer frequency, TF over GST control) with ETV3L; 1.27 fold enrichment (6-mer frequency, TF over GST control) with ETS2; 1.23 fold enrichment (6-mer frequency, TF over GST control) with SPDEF; 1.23 fold enrichment (6-mer frequency, TF over GST control) with ETV7; 1.25 fold enrichment (6-mer frequency, TF over GST control) with ELF5. Also, the binding signal with ETV3 is 1.18 fold enrichment (6-mer frequency, TF over GST control); with ETV6, 1.33 fold enrichment (6-mer frequency, TF over GST control).

On to AACCTA, for which the binding signal in the experiment with ERF was 1.03 fold enrichment (6-mer frequency, TF over GST control); with ETV3L, 1.05 fold enrichment (6-mer frequency, TF over GST control); with ETS2, 1.11 fold enrichment (6-mer frequency, TF over GST control); with SPDEF, 1.08 fold enrichment (6-mer frequency, TF over GST control); in the experiment with ETV7, 1.03 fold enrichment (6-mer frequency, TF over GST control); with ELF5, 1.07 fold enrichment (6-mer frequency, TF over GST control). Besides, the binding signal is 1.07 fold enrichment (6-mer frequency, TF over GST control) with ETV3 and 1.1 fold enrichment (6-mer frequency, TF over GST control) with ETV6.

As to TCATTC, the binding signal with ERF was 1.15 fold enrichment (6-mer frequency, TF over GST control); with ETV3L, 1.28 fold enrichment (6-mer frequency, TF over GST control); in the experiment with ETS2, 1.13 fold enrichment (6-mer frequency, TF over GST control); in the experiment with SPDEF it was 1.09 fold enrichment (6-mer frequency, TF over GST control); with ETV7, 1.15 fold enrichment (6-mer frequency, TF over GST control); in the experiment with ELF5, 1.12 fold enrichment (6-mer frequency, TF over GST control). Moreover, the binding signal in the experiment with ETV3 was 1.21 fold enrichment (6-mer frequency, TF over GST control); in the experiment with ETV6, 1.24 fold enrichment (6-mer frequency, TF over GST control).

Take TTGGGG: the binding signal in the experiment with ERF is 1.39 fold enrichment (6-mer frequency, TF over GST control); with ETV3L, 1.3 fold enrichment (6-mer frequency, TF over GST control); in the experiment with ETS2, 1.25 fold enrichment (6-mer frequency, TF over GST control); in the experiment with SPDEF, 1.17 fold enrichment (6-mer frequency, TF over GST control); with ETV7, 1.12 fold enrichment (6-mer frequency, TF over GST control); in the experiment with ELF5 it was 1.14 fold enrichment (6-mer frequency, TF over GST control). Also, the binding signal is 1.13 fold enrichment (6-mer frequency, TF over GST control) with ETV3 and 1.26 fold enrichment (6-mer frequency, TF over GST control) with ETV6.

Take TTAAGC: the binding signal with ERF was 1.21 fold enrichment (6-mer frequency, TF over GST control); with ETV3L, 1.22 fold enrichment (6-mer frequency, TF over GST control); with ETS2, 1.13 fold enrichment (6-mer frequency, TF over GST control); with SPDEF, 1.04 fold enrichment (6-mer frequency, TF over GST control); with ETV7, 1.13 fold enrichment (6-mer frequency, TF over GST control); in the experiment with ELF5 it was 1.14 fold enrichment (6-mer frequency, TF over GST control). The binding signal with ETV3 was 1.22 fold enrichment (6-mer frequency, TF over GST control); in the experiment with ETV6, 1.06 fold enrichment (6-mer frequency, TF over GST control).

Turning to AATGGT, the binding signal with ERF was 1.38 fold enrichment (6-mer frequency, TF over GST control); with ETV3L it was 1.33 fold enrichment (6-mer frequency, TF over GST control); in the experiment with ETS2, 1.33 fold enrichment (6-mer frequency, TF over GST control); with SPDEF it was 1.27 fold enrichment (6-mer frequency, TF over GST control); with ETV7 it was 1.41 fold enrichment (6-mer frequency, TF over GST control); in the experiment with ELF5 it was 1.43 fold enrichment (6-mer frequency, TF over GST control). For the same sequence, the binding signal is 1.4 fold enrichment (6-mer frequency, TF over GST control) in the experiment with ETV3 and 1.39 fold enrichment (6-mer frequency, TF over GST control) in the experiment with ETV6.

For the sequence GCTTCC, the binding signal was 3.06 fold enrichment (6-mer frequency, TF over GST control) with ERF; 3.36 fold enrichment (6-mer frequency, TF over GST control) with ETV3L; 3.56 fold enrichment (6-mer frequency, TF over GST control) in the experiment with ETS2; 3.67 fold enrichment (6-mer frequency, TF over GST control) in the experiment with SPDEF; 3.14 fold enrichment (6-mer frequency, TF over GST control) in the experiment with ETV7; 4.78 fold enrichment (6-mer frequency, TF over GST control) with ELF5. In addition, the binding signal in the experiment with ETV3 was 3.8 fold enrichment (6-mer frequency, TF over GST control); in the experiment with ETV6 it was 4.28 fold enrichment (6-mer frequency, TF over GST control).

As to ACCCAT, the binding signal with ERF is 1.31 fold enrichment (6-mer frequency, TF over GST control); in the experiment with ETV3L, 1.34 fold enrichment (6-mer frequency, TF over GST control); with ETS2, 1.37 fold enrichment (6-mer frequency, TF over GST control); in the experiment with SPDEF, 1.21 fold enrichment (6-mer frequency, TF over GST control); in the experiment with ETV7, 1.37 fold enrichment (6-mer frequency, TF over GST control); with ELF5, 1.24 fold enrichment (6-mer frequency, TF over GST control). In addition, the binding signal with ETV3 was 1.25 fold enrichment (6-mer frequency, TF over GST control); with ETV6, 1.24 fold enrichment (6-mer frequency, TF over GST control).

The values are drawn from paper PMC7862700, “An all-to-all approach to the identification of sequence-specific readers for epigenetic DNA modifications on cytosine”.
